Screening data from PubChem.
In the library only some 1.6% were active in any assay of this set; here they are far more common.
S1P3 antagonist = S1P3 receptor antagonists, primary screen, cell-based. AID 485, 2006. 170,000 compounds, 0.27% hits. inhibition, % at 4.98 µM. CHO S1P3 NFAT-BLA reporter, FRET fluorescence, antagonist mode. Sphingosine 1-phosphate receptor 3 (Homo sapiens), Q99500;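 active = inhibition above the plate cutoff, the mean inhibition of test wells on that plate plus 3 SD, cut at about 28% in these data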;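 also: cells challenged with S1P at its EC80 of 0.8 µM; blue over green emission ratio from cleaved BLA substrate after 4 h stimulation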
DTT redox prof = compounds producing H2O2 with reducing agent – biochemical, NIH compound library profiling, artefact control for MLSCN library redox annotation, primary screen; AID 878, 2007; 200,000 compounds, 0.03% hits; activation, % at 10 µM; DTT-dependent redox cycling H2O2, phenol red/HRP absorbance; 100% = 100 µM peroxide control, 0% = buffer;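 active = activation of at least 50% relative to the plate's high and low controls in the primary single-dose screen; inactive = activation below 50%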;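 also: compound incubated with DTT at 0.8 mM final as the reducing agent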
S1P4 ag = S1P4 receptor agonists, primary screen, cell-based | Sphingosine 1-phosphate receptor 4 (Homo sapiens), O95977 | S1P4-expressing cell line, agonist reporter assay | activation, % at 4.98 µM | 220,000 compounds, 0.35% hits; in the data active = activation above about 11%
Target sequence (O95977 whole entry, looked up): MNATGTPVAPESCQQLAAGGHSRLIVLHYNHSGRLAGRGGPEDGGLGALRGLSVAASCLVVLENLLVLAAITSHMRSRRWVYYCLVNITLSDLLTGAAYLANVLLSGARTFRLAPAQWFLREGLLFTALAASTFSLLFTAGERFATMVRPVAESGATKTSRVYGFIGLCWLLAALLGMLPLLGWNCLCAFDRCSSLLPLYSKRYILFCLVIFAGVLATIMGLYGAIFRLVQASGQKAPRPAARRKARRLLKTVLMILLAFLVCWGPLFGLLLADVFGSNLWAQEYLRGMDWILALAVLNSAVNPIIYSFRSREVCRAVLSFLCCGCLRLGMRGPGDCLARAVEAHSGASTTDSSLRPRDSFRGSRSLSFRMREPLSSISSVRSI
Arbovirus anti = antivirals against arbovirus infection, primary screen, cell-based, full library, 10K replicate subset; arbovirus infection cell-based antiviral screen; inhibition, % at 10 µM; 200,000 compounds, 0.37% hits; in the data active = inhibition above about 30%
S1P4 antagonist = S1P4 receptor antagonists, primary screen, cell-based; Sphingosine 1-phosphate receptor 4 (Homo sapiens), O95977; S1P4-expressing cells, antagonist mode, reporter read-out; inhibition, % at 4.98 µM; 220,000 compounds, 0.26% hits; AID 1510, 2009; in the data active = inhibition above about 29%
p97 ATPase inh = inhibitors of human p97 ATPase, primary screen, biochemical. Transitional endoplasmic reticulum ATPase (Homo sapiens), P55072. recombinant p97 ATPase, Kinase-Glo ATP luminescence, 3 h. inhibition, % at 8 µM. 220,000 compounds, 0.42% hits; in the data active = inhibition above about 15%
Of the large screens only hits and unclear results are named; the others gave an inactive call.

COc1ccc2oc(-c3ccccc3)c(C(N)=O)c2c1	none
COC(=O)c1cc2sc(Cl)cc2n1CC(=O)Nc1cccc(SC)c1	S1P3 antagonist 59
CC(C)CSC1=NSC2=NC(=O)/C(=C\c3coc4ccccc4c3=O)C(=N)N12	Arbovirus anti 51.6
Cc1ccccc1-c1nnc(NC(=O)c2cc3ccccc3oc2=O)s1	none
CCOC(=O)C(C(=O)OCC)C1OC(=O)c2cc3c(cc21)C(=O)OC3C(C(=O)OCC)C(=O)OCC (stereo unspecified)	none
O=C(NC12CC3CC(CC(C3)C1)C2)N(Cc1ccccc1)Cc1ccncc1	none
COC(=O)C1CCN(C(=O)COc2ccc(Cl)cc2)CC1	none
Cc1cc(C(=O)O)ccc1-c1ccc(/C=C2\NC(=O)N(Cc3ccccc3Cl)C2=O)o1	none
CS(=O)(=O)N1N=C(c2ccco2)CC1c1ccccc1Cl (stereo unspecified)	none (no result: DTT redox prof, Arbovirus anti)
CCCCN(C)S(=O)(=O)c1ccc(C(=O)Nc2nnc(-c3ccco3)o2)cc1	none
O=C(c1ccco1)N1CCN(c2nc(-c3ccc(F)cc3)cs2)CC1	Arbovirus anti 31 (no result: S1P3 antagonist)
O=S(=O)(c1ccc(Oc2ncnc3scc(-c4ccccc4)c23)cc1)N1CCOCC1	none
COc1cc(CCC(=O)Nc2cc(C)cc(C)c2)cc(OC)c1OC	none
CC1CCc2c(sc3ncn(Cc4ccc(C(=O)O)cc4)c(=O)c23)C1 (stereo unspecified)	p97 ATPase inh 15
COc1ccc(C(=O)/C=C/c2ccc(OC)c(CN3CCOCC3)c2)cc1	none
Cc1ccc(C(=O)Nc2sc3c(c2C(=O)O)CCCCC3)o1	Arbovirus anti 47.2
CC(C)(C)c1ccc(OCCNC(=O)c2ncn[nH]2)cc1	none (no result: S1P3 antagonist)
O=C(NCc1ccncc1)C1CCCCC1	none (no result: S1P3 antagonist)
CC(=O)Nc1cccc(Oc2ncnc3scc(-c4ccccc4)c23)c1	Arbovirus anti 45.3
CC(C)NC(=S)N/N=C/c1ccc(N2CCOCC2)cc1	none
COc1cc(-c2nc(-c3ccc(Br)o3)no2)cc(OC)c1OC	p97 ATPase inh 19
COC(=O)c1cccc(Cn2nc(C)c([N+](=O)[O-])c2C)c1	none
O=C(Nc1nc2ccccc2s1)c1ccc(N2CCCCC2)c([N+](=O)[O-])c1	Arbovirus anti 37.7
O=C(Nc1ccon1)c1ccc(N2CCCCC2)c([N+](=O)[O-])c1	none
CSC1=NSC2=NC(=O)/C(=C\c3coc4ccccc4c3=O)C(=N)N12	none
COC(=O)NCC(c1cccnc1)N1CCN(c2ccccc2F)CC1 (stereo unspecified)	S1P3 antagonist 102.0
Nc1nc2ccc([N+](=O)[O-])c(N)c2s1	none (no result: S1P3 antagonist)
C(=N\Nc1nc(-c2ccccc2)cs1)/c1ccncc1	none
N#Cc1c(N(CCO)CCO)nc(N)c2c(N)nc3c(c12)CC(=O)N3Cc1cccs1	p97 ATPase inh 28.8 (no result: DTT redox prof, Arbovirus anti)
O=C(O)c1csc(N/N=C/c2ccc(Br)cc2)n1	Arbovirus anti 46.1
Cc1csc(NC(=O)c2ccc(C)c(S(=O)(=O)N3CCCCC3)c2)n1	Arbovirus anti 31.0
O=C(NCc1ccc(F)cc1)C1CCN(C(=O)NCc2ccccc2)CC1	none
C=CCn1c(Sc2nncn2C)nc2c1c(=O)[nH]c(=O)n2C	none
COc1ccc(-c2c(C)oc3ccc(C)cc23)cc1	none (no result: S1P3 antagonist)
COc1ccc2oc3cc(C)[n+]([O-])c(-c4ccc(Cl)cc4)c3c2c1	Arbovirus anti 45
Cc1ccccc1N=C1SCC(=O)N1Cc1ccccc1	Arbovirus anti 37.1
Cc1cc(C)c2cc(CN(Cc3cccnc3)C(=O)c3ccc(F)cc3)c(Cl)nc2c1	Arbovirus anti 91.1 (no result: S1P3 antagonist)
CCCn1c2c(c(O)c(C(=O)Nc3nc(C)cs3)c1=O)CCCC2	none
Cc1ccccc1N=C1NC(=O)/C(=C/c2cccn2-c2cccc(C(=O)O)c2)S1	Arbovirus anti 76
CC(C)(C)c1ccc(CCC2OCC(C[N+]3(C)CCOCC3)O2)cc1 (stereo unspecified)	none (no result: DTT redox prof, Arbovirus anti)
COc1cc(/C=N/Nc2ccc(Cl)c(C(=O)O)c2)ccc1OC(=O)c1cccs1	S1P4 ag 12
Cc1ccc(C(=O)Nc2ccc3cn[nH]c3c2)cc1S(=O)(=O)N1CCCCC1	none (no result: S1P3 antagonist)
Cc1ccc(C(=O)O)cc1-c1ccc(/C=C2/NC(=O)N(c3ccccc3)C2=O)o1	Arbovirus anti 39.9 (no result: S1P3 antagonist)
CC1Cc2ccccc2N1C(=O)C1CCCN(S(=O)(=O)c2cccc3cccnc23)C1 (stereo unspecified)	S1P3 antagonist 81.7
Cc1cccc(C)c1Nc1nc2ccccc2o1	Arbovirus anti 46.3
O=C(COC(=O)C12CC3CC(CC(C3)C1)C2)Nc1nc2c(F)c(F)c(F)cc2s1	none
Cc1ccccc1NC(=O)CN1C(=O)COc2ccc(Cl)cc21	p97 ATPase inh 15.0
CCN(CC)CC(C)OC(=O)c1ccccc1Cl (stereo unspecified)	none
CN(C)CCCC(C)(O)C(C)(C)c1ccccc1 (stereo unspecified)	p97 ATPase inh 14.6
CN(Cc1ccccc1)C(=O)COC(=O)CCNC(=O)c1ccccc1Cl	none
O=C1NN(c2ccccc2)C(=O)/C1=C/c1ccc(Sc2cccc3ccccc23)o1	none
COc1ccc(Br)cc1/C=C/C(=O)Nc1c(C)cccc1C	S1P4 antagonist 95 (no result: S1P3 antagonist)
O=C1C2CC=CCC2C(=O)N1c1ccc(NCCc2ccc(O)cc2)c([N+](=O)[O-])c1 (stereo unspecified)	none
CCOC(=O)c1c(N)sc(C(=O)OCCOC)c1C	none
COc1ccccc1NC(=S)NCCSc1ccc(C)cc1	Arbovirus anti 33.5
C/C(N)=C(/C#N)C(=O)CSc1nc2scc(-c3ccccc3)c2c(=O)n1C	none
O=c1[nH]n2c(=O)c3c([nH]c2c1N=Nc1cccc(Cl)c1)CCC3	Arbovirus anti 34.5
CCOc1cccc(C(=O)Nc2ccccc2N2CCN(C(=O)C(C)C)CC2)c1	Arbovirus anti 35
COc1ccc(CNC(=O)CNS(=O)(=O)c2ccc(Cl)cc2)cc1	none
Cc1cccc(NC(=O)Nc2cc(C)cc(C)n2)c1	none
CCOCCCNC(=S)NCCCNc1nc2c(C)cc(C)cc2cc1C#N	none
CC(C)(C)c1ccc(C(=O)NC(=S)NCC2CCCO2)cc1 (stereo unspecified)	Arbovirus anti 40
N=c1c(C(=O)NCc2ccco2)cc2c(=O)n3ccccc3nc2n1CC1CCCO1 (stereo unspecified)	none (no result: S1P3 antagonist, Arbovirus anti)
COc1ccc(NC(=O)CSc2cc(C)ccc2C)cn1	none
Cc1cc(N/N=C/c2cccc(Cl)c2)nc(NCc2ccccc2)n1	none
